# Assay outcomes from PubChem BioAssay.
# This is a sample that favours compounds with a hit; in the whole collection about 2.7% have one here.
# SENP8 block-1: SENP8 protease inhibitors, primary screen, biochemical, luminescence. purified SENP8, Z-RLRGG-aminoluciferin cleavage. inhibition, % at 10 µM. hit rate 1.2% among 330,000. AID 2540, 2010; in the data active = inhibition above about 50%
# Target sequence (Q96LD8 whole entry, looked up): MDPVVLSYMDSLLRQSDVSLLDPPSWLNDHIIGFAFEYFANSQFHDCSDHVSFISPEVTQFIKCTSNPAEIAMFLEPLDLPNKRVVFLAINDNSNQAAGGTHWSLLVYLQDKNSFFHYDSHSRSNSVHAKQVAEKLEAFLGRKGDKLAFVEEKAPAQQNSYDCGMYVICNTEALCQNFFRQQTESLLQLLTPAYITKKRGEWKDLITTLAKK
# HSP90 refold inh: HSP90 inhibitors, primary screen, cell lysate, luminescence; Heat shock protein HSP 90 (rabbit reticulocyte lysate; luciferase refolding); Rabbit reticulocyte lysate, luciferase refolding luminescence, 3 h; inhibition, % at 5.6 µM; hit rate 0.91% among 290,000; AID 1789, 2009;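 active = inhibition above the screen-wide mean plus 3 SD, computed separately per campaign, cut at about 16% in these data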;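 also: inhibitors lower the luminescence because luciferase stays unfolded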
# SENP7 block: SENP7 protease inhibitors, primary screen, biochemical, luminescence, uHTS; Sentrin-specific protease 7 (Homo sapiens), Q9BQF6; recombinant SENP7, Z-RLRGG-aminoluciferin luminescence, 40 min; inhibition, % at 5 µM; hit rate 1.5% among 330,000; AID 434973, 2010;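 active = inhibition above about 50% at the single test dose, limit read from the data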
# Target sequence (Q9BQF6 706-1050 limits assumed): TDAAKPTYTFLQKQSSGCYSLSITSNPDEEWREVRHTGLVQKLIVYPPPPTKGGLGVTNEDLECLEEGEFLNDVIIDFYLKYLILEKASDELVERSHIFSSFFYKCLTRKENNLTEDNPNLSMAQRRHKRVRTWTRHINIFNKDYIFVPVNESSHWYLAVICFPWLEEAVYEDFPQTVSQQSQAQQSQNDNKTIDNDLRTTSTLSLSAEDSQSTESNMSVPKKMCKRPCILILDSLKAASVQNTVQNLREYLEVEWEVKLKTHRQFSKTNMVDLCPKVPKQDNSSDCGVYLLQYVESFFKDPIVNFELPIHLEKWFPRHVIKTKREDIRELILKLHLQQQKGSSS
# SENP6 inh: SENP6 protease inhibitors, primary screen, biochemical, luminescence, uHTS. AID 2599, 2010. Sentrin-specific protease 6 (Homo sapiens), Q9GZR1. Recombinant SENP6 catalytic domain, aminoluciferin luminescence. inhibition, % at 10 µM. hit rate 1.8% among 330,000;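 active = inhibition above about 50% at the single tested dose, limit read from the data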
# SENP8 block-2: human SENP8 protease inhibitors, primary screen, biochemical, fluorescence, Nedd8 protein substrate, uHTS. Sentrin-specific protease 8 (Homo sapiens), Q96LD8. recombinant SENP8. inhibition, % at 20 µM. hit rate 0.64% among 360,000. AID 602440, 2012; in the data active = inhibition mostly above about 40%, no sharp cut-off; inactive = mostly below about 27%
# HSP90 inh confirm: HSP90 inhibitors, confirmation, cell lysate, luminescence; shares compounds with HSP90 refold inh; rabbit reticulocyte lysate, luciferase refolding luminescence, 3 h; inhibition, % at 5.9 µM; hit rate 64% among 2,300; AID 1846, 2009; in the data active = inhibition above about 18%
# luciferase ctr: firefly luciferase inhibitors, HSP90 counter-screen, confirmation, artefact control for HSP90 inhibitor project, biochemical, luminescence, triplicate | shares compounds with HSP90 refold inh | purified native firefly luciferase | inhibition, % at 5.9 µM | hit rate 48% among 2,300;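 active = inhibition above the mean inhibition of all tested sample wells plus 3 SD, cut at about 10% in these data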
# Numbers stand for hits; 0 = inactive; - = no result given.
SMILES,SENP8 block-1,HSP90 refold inh,SENP7 block,SENP6 inh,SENP8 block-2,HSP90 inh confirm,luciferase ctr
CN(C)c1ccc(/C=C2\SC(=O)N(CCc3nnc(N)s3)C2=O)cc1,0,36.8,0,0,0,84.8,82.4
COc1ccc(N2CCC(CNS(=O)(=O)c3cccc(C(F)(F)F)c3)C2)cc1 (stereo not drawn),0,59,0,0,0,0,0
Cc1sc2nc3c4ccccc4c(NCc4ccco4)nn3c(=O)c2c1C,70.7,79.3,76.0,72.5,0,0,0
O=C(Nc1ccc(NC(=O)C2CCCCC2)cn1)c1ccco1,0,22,0,0,0,55,47
CN(CC(=O)NCc1ccncc1)S(=O)(=O)c1cc(Cl)ccc1Cl,0,53,0,0,0,0,0
CC(=O)CSc1nnc(-c2ccc3c(c2)OCO3)o1,0,18,0,0,0,37,0
COc1ccc(N2CCN(C(=O)c3ccc4nc(N5CCCCC5)sc4c3)CC2)cc1,0,19,0,0,0,29,0
CCC(=O)Nc1ccccc1C(=O)OCC(=O)c1ccccc1,0,52,0,0,0,66,0
CC(=O)Nc1cccc(NC(=O)c2ccc(S(=O)(=O)NCc3ccco3)cc2)c1,-,-,-,-,0,-,-
CC(C)CCn1cnc2c(oc3nc4c(cc32)CCCC4)c1=O,0,19.3,0,0,0,51.2,34.6
COc1ccc(-n2ncc3c(NCCN4CCOCC4)ncnc32)cc1,0,26,0,0,0,27,19
CC(C)(C)C(=O)Nc1ccc(/C=C/C(=O)c2ccco2)cc1,0,26,0,0,0,40,50
O=C1OCCC1Sc1nnc(-c2ccc(Cl)cc2Cl)o1 (stereo not drawn),0,33,0,0,0,67,57
Cc1cc(C(=O)N/N=C/c2ccc(O)c(O)c2O)c(C)n1-c1ccccc1,-,17,-,-,0,0,0
Cc1nnc(SCc2ccc(C(=O)O)cc2)s1,0,0,0,0,0,-,-
CC1CCC(NC(=O)c2ccc3c(c2)OCO3)CC1 (stereo not drawn),0,24,0,0,0,46,27
N#C/C(=C(/O)c1ccccc1F)c1nc2cc(C(F)(F)F)ccc2s1,0,0,0,0,0,-,-
Cc1ccc(OCCC(=O)OCC(=O)C(C)(C)C)cc1,0,0,0,0,0,-,-
O=C(CCCn1c(=O)c2ccccc2n(CC(=O)N2CCN(c3ccccc3)CC2)c1=O)NCc1ccco1,0,0,0,0,0,-,-
CCOC(=O)[C@H]1[C@H]2COc3ccccc3[C@@H]2N2C(=O)c3c(C)cc(C)cc3NC(=O)[C@@]12C,0,-,0,0,0,-,-
COCCN(C(=O)CCC(=O)Nc1ccccn1)C(C(=O)NC(C)C)c1ccc(Cl)cc1 (stereo not drawn),0,84,0,0,0,0,0
O=C(CNC(=O)c1ccccc1)N/N=C/C=C/c1ccccc1,0,0,0,0,0,-,-
Cc1c(C(=O)N2CCCC2)nnn1-c1nonc1N,0,0,0,0,0,-,-
COc1ccc(NC(=O)Nc2ccc(C(=O)N3CCOCC3)cc2)c(OC)c1,0,0,0,0,0,-,-
N/C(=N\OC(=O)c1ccccc1)c1ccncc1,0,0,0,0,0,-,-
SMILES,SENP8 block-1,HSP90 refold inh,SENP7 block,SENP6 inh,SENP8 block-2,HSP90 inh confirm,luciferase ctr
Cc1nnc(N/N=C\c2ccc(-c3ccccc3[N+](=O)[O-])o2)n1N,-,38.1,-,-,0,0,0
CCC(=O)Nc1nc(-c2ccc3c(c2)OCCO3)cs1,0,0,0,0,0,-,-
COc1ccc2cc(C(=O)N/N=C/c3sc4ccccc4c3O)ccc2c1,0,17.5,0,0,0,0,0
O=C(NCCc1ccccc1)c1cccc(N2CCCC2=O)c1,0,35.0,0,0,0,52.5,33.2
COc1cccc(C(=O)Nc2ccc(N3CCN(S(C)(=O)=O)CC3)cc2)c1,0,18,0,0,0,0,0
CCNc1cc(=O)n(C)c(=O)n1C,0,0,0,0,0,-,-
CNS(=O)(=O)c1ccc(C)cc1,0,0,0,0,0,-,-
O=C(CSc1nnc(-c2ccccc2)o1)N1CCCCC1,0,21,0,0,0,0,0
COc1ccc(NC(=O)C2CCC(N3C(=O)C4C5C=CC(C5)C4C3=O)CC2)cc1 (stereo not drawn),0,0,0,0,0,-,-
C/C(=N\Nc1ccc([N+](=O)[O-])cc1)c1ccc(N)cc1,-,0,-,-,0,-,-
Cc1nc(N)sc1-c1csc(Nc2ccc(S(N)(=O)=O)cc2)n1,0,59.7,0,0,0,0,0
O=C1C(=Cc2ccc(F)cc2)Cc2ccccc21,-,-,-,-,0,-,-
Nc1n[nH]c(-c2ccccc2)n1,0,0,0,0,0,-,-
CN1CCN(c2ccc(NC(=O)c3ccc4ccccc4c3)cc2)CC1,0,25,0,0,0,31,28
Cc1ccc(NC(=S)NC(=O)C2CCCC2)cc1C,0,0,0,0,0,-,-
O=C1CCN(c2ccc([N+](=O)[O-])cc2F)CC1,0,34.5,0,0,0,0,0
COc1ccccc1Nc1nc(C)cs1,0,0,0,0,0,-,-
COc1cc2[nH]c(=O)c(C(=O)NCCCN3CCCCC3)c(O)c2cc1OC,0,0,0,0,0,-,-
COc1cc(NC(=O)CSc2nccc(=O)[nH]2)c(C)cc1[N+](=O)[O-],0,0,0,0,0,-,-
Cc1ccc(NC(=O)C2CCCN(c3cnccn3)C2)c(C)c1 (stereo not drawn),0,0,0,0,0,-,-
Oc1ccc(Cc2ncc(C(F)(F)F)cc2Cl)cc1,0,0,0,0,0,-,-
COc1ccc(C(=O)O/N=C(\N)c2ccccn2)c(OC)c1,0,42.5,0,0,0,0,0
CCOC(=O)c1ccc(NC(=O)CCc2nnc3ccc(N4CCN(C)CC4)nn23)cc1,0,0,0,0,0,-,-
COc1ccc(-c2cc(C(=O)N3CCN(Cc4ccccc4)CC3)no2)cc1OC,0,52.3,0,0,0,0,0
CC(C)N1CC(C(=O)Nc2ccc(S(=O)(=O)N3CCCCC3)cc2)CC1=O (stereo not drawn),0,26,0,0,0,0,0
CCOCC(=O)Nc1cc(C(=O)NCCc2ccccc2)ccc1Cl,0,17.1,0,0,0,32.0,0
O=C(CNC(=O)c1cccc(F)c1)N/N=C/c1cc(Br)ccc1OCc1ccccc1,0,0,0,0,0,-,-
O=C(Cn1ncc2c([nH]c3ccccc32)c1=O)N1CCc2ccccc2C1,0,0,0,0,0,-,-
